Screening data: PubChem BioAssay, National Center for Advancing Translational Sciences (NCATS)
Rows were chosen to be rich in hits. Some 12% of all compounds tested hit in one or more screens of this group.
SARS PLP yeast = inhibitors of SARS-CoV papain-like protease in yeast | 0.19% of 330,000 active | S. cerevisiae expressing SARS-CoV PLpro, growth rescue | Potency, µM (series often up to 32.9 µM), without a hit: at the top dose activity, positive = growth rescue, hits mostly activators; also: potency is read from the fitted curve at half-maximal effect; 0% is about no effect; nearly all actives have a fitted effect of over 55% in size
Shiga inhibitor = Shiga toxin inhibition; Vero cells, Shiga toxin protein synthesis inhibition reporter; inhibition, % at 38.7 µM; 9.2% of 290,000 active; in the data active = inhibition mostly above about 28%, no sharp cut-off; inactive = mostly below about 43%; also: 0% is about no effect
NS1 function inh = influenza NS1 inhibition. Potency, µM (doses to about 46.1 µM), inactives show at the highest dose activity, positive = more growth. 0.4% of 270,000 active. AID 2326; also: potency is read from the fitted curve at half-maximal effect; actives are rising curves; nearly all actives have a fitted effect of over 50% in size
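OD600 was taken as the measure of yeast growth restored by compound in an NS1-expressing S. cerevisiae strain. Cells had been washed out of glucose medium and diluted 1:100 into galactose -URA medium, pH 6.0.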
Cycloheximide cs = counter-screen for Shiga toxin inhibitors: cycloheximide protein synthesis inhibition | cell reporter, cycloheximide protein synthesis inhibition counterscreen | max response, % | 12% of 300,000 active; in the data active = max response mostly above about 13%, no sharp cut-off; inactive = mostly below about 14%; also: read at 38.3 µM for the half of the compounds with a filed dose; 0% is about no effect
* hit, by the source's call; ? = inconclusive; . = not tested or not shown; + = active, no number. Unless noted, calls follow the shape of the full dose curve.

SMILES | SARS PLP yeast | Shiga inhibitor | NS1 function inh | Cycloheximide cs
C=CCN=C1N[C@@H](c2ccc(Br)cc2)C(C(=O)OC)=C(C)N1Cc1ccccc1 | -1% | 8 | 4% | -6
COc1cc(C(=O)Nc2ccc3c(c2)OCCO3)ccc1OC(C)C | -7% | + | -13% | 44*
O=C1c2sc3nc4n(c(=O)c3c2CCC1Br)CCCCC4 (stereo not given) | -15% | 53* | -25% | 31*
O=C(CSC1CCCCC1)Nc1ccccc1Br | 9% | 90* | 3% | 13*
CC1(C)CC(=O)C(N=Nc2cccc([N+](=O)[O-])c2)=C(O)C1 | -5% | 63* | -77% | 45*
c1ccc(-c2csc(Nc3ncccn3)n2)cc1 | -4% | 54* | 14% | 42
CC(C)c1ccc(-c2noc(C3CCCN(C(=O)c4ccc(F)cc4F)C3)n2)cc1 (stereo not given) | -7% | 38* | -47% | 55*
COc1ccccc1NCC(=O)c1ccc(Cl)cc1 | -2% | 13 | -43% | 6
CC(O)CNc1nc2ccccc2n1CC(=O)N1CCN(Cc2ccccc2)CC1 (stereo not given) | 0% | -14 | . | 0
CCCCCC(=O)NNC(=S)NC(=O)c1ccccc1[N+](=O)[O-] | 0% | -7 | 2% | -4
O=C(Nc1cccc([N+](=O)[O-])c1)c1[nH]ncc1Cl | -2% | 97* | -31% | 62*
Cc1ccc(/C=C2\C(=N)N3N=C(CC(=O)N4CCOCC4)SC3=NC2=O)o1 | 4% | -1 | 24% | -1
COC(=O)c1ccc(C(=O)N(CCN(C)C)c2nc3c(Cl)cccc3s2)cc1 | 2% | -11 | . | -6
O=C(O)c1ccc(-n2cccc2/C=N\NC(=O)c2cc3cc(Br)ccc3o2)cc1 | 3% | 25 | 19% | 1
Cc1ccc2cc(COC(=O)C3CCCO3)c(=O)[nH]c2c1 (stereo not given) | -14% | -7 | 1% | 1
Cc1ccc(C(=O)C2COC(=O)C2)cc1 (stereo not given) | 0% | -15 | 5% | 1
COc1ccc(NC(=O)Nc2cccc(C)n2)cc1 | -7% | 117* | -17% | 49*
Cc1onc(C(=O)Nc2ccc(OC(F)(F)F)cc2)c1[N+](=O)[O-] | -4% | 89* | 1% | 57*
Cc1cc(C(=O)N/N=C2\CC(=O)c3ccccc32)c(C)n1-c1ccccc1 | -2% | 65* | 7% | 35*
O=C(NCC(c1cccs1)N1CCOCC1)c1ccc(OCc2ccccc2)cc1 (stereo not given) | -2% | . | . | .
Cc1cc2c(Nc3cccc(O)c3)ncnc2s1 | . | 23 | 10% | 19*
CCOC(=O)C1CCCN(c2nc3ccccc3nc2C(C#N)C(=O)OCCOC)C1 (stereo not given) | 0% | -6 | 1% | -1
Cc1cccc(/C(N)=N/OC(=O)c2cccnc2)c1 | 0% | 103* | -5% | 33*
CCCN1C(=O)c2cc(C(=O)NC3CCCCCC3)ccc2C1O (stereo not given) | 1% | 41* | -14% | 34*
Nc1c(C(=O)c2ccccc2)sc(Nc2ccccc2)c1S(=O)(=O)c1ccccc1 | 1% | 10 | 19% | -2
SMILES | SARS PLP yeast | Shiga inhibitor | NS1 function inh | Cycloheximide cs
Cc1ccc(Nc2nc3c(c(=O)[nH]c(=O)n3C)n2Cc2ccc(F)cc2)cc1 | 8% | 26* | -1% | 13*
CN(C)c1ccc(/C=C/C(=O)c2ccccc2O)cc1 | -5% | 113 | . | 40*
COc1ccc2c(c1)C(=O)[C@@H](O)[C@H](c1ccc(OC)c(Br)c1)O2 | -10% | 43* | 12% | 18*
Cc1ccc(-c2nc(N3CCN(S(=O)(=O)c4ccc(F)cc4)CC3)c3ccc(Cl)cc3n2)cc1 | . | -17 | . | -7
COc1cccc(CC(=O)N2CCC(n3nccc3NC(=O)C3CC3)CC2)c1 | -6% | 12 | -2% | 17
O=C(N/N=C/c1cccc2ccccc12)c1cc(C2CC2)[nH]n1 | 12% | 75* | 12% | 22*
O=C1CSC(c2ccccc2Cl)N1 (stereo not given) | -7% | 13 | . | -4
C(=N\Nc1nc(-c2ccccc2)cs1)/c1ccncc1 | -3% | 51* | -7% | 43*
COc1ccc(/C=C(\C#N)C(=O)NCC2CCCO2)cc1OC (stereo not given) | -7% | -6 | -11% | 6
COC(=O)c1cccc(NC(=O)/C=C/c2cccc([N+](=O)[O-])c2)c1 | 1% | 52 | 14% | 15*
N=C1/C(=C\c2ccc(OCc3ccccc3)cc2)C(=O)N=C2SC(N3CCCC3)=NN12 | 2% | 45* | 3% | 27*
S=c1[nH]nc(-c2cc(-c3ccccc3)n[nH]2)n1/N=C/C(Br)=C/c1ccccc1 | -6% | 63* | -9% | 28*
COc1ccc(S(=O)(=O)N2CCOCC2)cc1NC(=O)CSc1nnnn1C1CC1 | 10% | . | . | .
COc1ccc(C(=O)c2sc(Nc3ccccc3)nc2N)cc1 | -6% | 28 | 19% | 41*
O=C(Nc1ccccc1Br)C1CC(=O)N(c2ccc3c(c2)OCCO3)C1 (stereo not given) | 3% | . | . | .
Clc1ccccc1-c1nc(-c2ccc(Br)o2)no1 | -2% | 129* | -15% | 37*
Cc1nc2ccccn2c1C(=O)N/N=C/c1cc(C)n(-c2ccc(Cl)cc2)c1C | 17% | 13 | 8% | 12
COc1ccccc1NC(=O)Nc1cccc(C)n1 | 3% | 24 | -13% | 8
COC(=O)c1c(C)[nH]c(C(=O)OCC(=O)N2c3ccccc3NC(=O)C2(C)C)c1C | 5% | 14 | 6% | -2
O=C(Cn1ccc(C(F)(F)F)n1)N/N=C/c1ccc2c(c1)OCO2 | -8% | 122* | 3% | 37*
CC(=O)Nc1ccc(/C=C2\Sc3ccccc3C2=O)cc1 | 0% | 25 | 0% | 5
Cc1c(/C=N/Nc2nc3ccccc3[nH]2)c2ccccc2n1C | -17% | 76* | -2% | 24*
CCCCc1ccc(NC(=S)N2CCCC2)cc1 | -1% | 69* | -57% | 48*
CSc1nccc(NC(=O)c2cccc(Br)c2)n1 | 1% | 35 | -5% | 23*
O=c1c2cc(N3CCOCC3)ccc2[nH]c(=S)n1Cc1cccc(Cl)c1 | 5% | -11 | 11% | -4
SMILES | SARS PLP yeast | Shiga inhibitor | NS1 function inh | Cycloheximide cs
CCc1ccc(OCC(=O)O/N=C(\N)c2ccccn2)cc1 | -4% | 85* | -48% | 54*
O=C(c1ccc(Cl)cc1)c1cnc(-c2ccc(Cl)cc2)s1 | 5% | -6 | 5% | 1
CCOc1ccc(N2C(=O)CNC2=S)cc1 | -4% | -11 | 6% | 1
COc1ccc2oc(C(=O)NCCN3CCOCC3)c(C)c2c1OC | -5% | 63* | -8% | 61*
CCC(C)/C(C)=N/NC(=O)c1ccc(COc2ccc(Cl)c(C)c2)cc1 (stereo not given) | -43% | 33 | ? | 38*
Cc1ccc(C(=O)c2c(C)oc3c2C(=O)C(=O)c2ccccc2-3)cc1 | -43% | 4 | -97% | 18
CC(C)(C)c1nnc(NC(=O)c2ccc3c(c2)OCO3)s1 | 4% | 170* | -12% | 39*
CCOC(=O)c1c(C)[nH]c(C(=O)N/N=C\c2ccccc2O)c1C | ? | 35* | -8% | 29*
O=c1cnnc(SCc2ccc([N+](=O)[O-])cc2)[nH]1 | -7% | -9 | . | -1
CN(Cc1c(C(=O)N2CCc3ccccc3C2)nc2ccc(Cl)cn12)C(C1CC1)C1CC1 | 1% | -2 | 4% | -1
FC(F)(F)c1ccc(Oc2ccc3cc(Br)ccc3c2)nc1 | -1% | -2 | 0% | 7
